This is an account of results in PMC10668032, “Altered binding affinity of SIX1-Q177R correlates with enhanced WNT5A and WNT pathway effector expression in Wilms tumor”.

The full ranking holds about 33,000 sequences; the median of “e-score” is about -0.05, and the highest 2% start at about 0.38. What follows is part of a selection rich in the highest values, with near analogues and random picks from the rest.

This test deals with T1, SIX1-Q177R homeodomain (human, UniProt Q15475 108-198, Q177R).
T1 sequence: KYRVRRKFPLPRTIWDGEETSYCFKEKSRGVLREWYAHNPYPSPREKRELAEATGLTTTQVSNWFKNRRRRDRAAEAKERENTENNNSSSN
Description: universal protein binding microarray; Universal all-10-mer PBM (8x60K, AMADID 030236), 300 nM GST-tagged protein, Alexa Fluor 488 anti-GST; buffer, salt, pH and temperature not stated (as in Berger); high values mean tight binding. The conditions noted are these: protein: ivt; tags: N-terminal GST; dsDNA, one strand shown. Summed up:
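Binding was expressed as 8-mer E-scores calculated with the Universal PBM Analysis Suite. The GST-tagged homeodomains, made by in vitro transcription/translation, were applied in duplicate at 300 nM final concentration to universal 'all 10-mer' protein binding microarrays (8×60K format).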
For the sequence AGGATACA, the binding signal turned out to be 0.159 ± 0.0108 E-score.
To GCCTACAC belongs 0.442 ± 0.0046 E-score; to ACACGCCC, 0.4216 ± 0.00148 E-score; to ACCGACTC, 0.204 ± 0.0477 E-score.
To AACACACA belongs 0.262 ± 0.0517 E-score; to CACAGGTG, 0.307 ± 0.0159 E-score.
The same measure for ACGTGTCA: 0.4123 ± 0.00349 E-score; for GGGTTTAA: 0.232 ± 0.0257 E-score; for AGCCGGTG: 0.282 ± 0.011 E-score.
In the case of CACCTGTC, the binding signal amounted to 0.224 ± 0.0498 E-score.
The same measure for CCGGTGTA: 0.4859 ± 0.00134 E-score; for CACCCGAG: 0.297 ± 0.0235 E-score.
Take AAACTACA: the binding signal amounted to 0.184 ± 0.032 E-score.
The same measure for ACACCTAA: 0.4446 ± 0.00441 E-score; for AAGCGTGT: 0.378 ± 0.00665 E-score; for ATCGTGTC: 0.413 ± 0.0104 E-score.
To CGTATCAC belongs 0.162 ± 0.023 E-score; to TAACGCCA, 0.16 ± 0.00152 E-score.
With ACTACACG, the binding signal came out at 0.4206 ± 0.00315 E-score.
To AACACCCT belongs 0.4609 ± 0.00173 E-score.
The same measure for ACACATAA: 0.18 ± 0.0275 E-score; for CCCCTCAA: 0.161 ± 0.0276 E-score.
The same measure for CCCCGGAC: 0.152 ± 0.0324 E-score.
Take ACACACTG: the binding signal worked out at 0.248 ± 0.0191 E-score.
To ACGCCCGA belongs 0.17 ± 0.0302 E-score; to CACGGTGA, 0.221 ± 0.0367 E-score.
To GTATCCTA belongs 0.187 ± 0.00559 E-score; to GACCCGGA, 0.184 ± 0.0271 E-score.
The same measure for AGGTGTTA: 0.463 ± 0.00921 E-score; for CACGACCC: 0.32 ± 0.0093 E-score.
In the case of CGACCTCA, the binding signal came out at 0.168 ± 0.0123 E-score.
The same measure for CACCTACC: 0.2673 ± 0.000516 E-score; for ATAGAGTC: 0.202 ± 0.0331 E-score; for AACACTAC: 0.381 ± 0.0184 E-score.
For GGGTCATA, the binding signal was 0.237 ± 0.0329 E-score.
The same measure for CACCTTAA: 0.172 ± 0.0487 E-score.
Regarding ACCTTCCT, the binding signal is 0.264 ± 0.0494 E-score.
In the case of CACCGAAG, the binding signal worked out at 0.283 ± 0.0113 E-score.
The same measure for ACACAGCG: 0.1958 ± 0.00148 E-score; for ACCCGCGT: 0.229 ± 0.0104 E-score; for AACACGCG: 0.36 ± 0.0195 E-score.
The same measure for ACGGTGCG: 0.167 ± 0.0105 E-score; for GCGGGGGA: 0.157 ± 0.00972 E-score; for GGTCGTAC: 0.224 ± 0.0297 E-score.
To ACACTTTG belongs 0.31 ± 0.0292 E-score; to ACAGTGTC, 0.387 ± 0.00426 E-score; to ACGACACT, 0.4277 ± 0.00127 E-score.
GTGAACAC: the binding signal is 0.4118 ± 0.00099 E-score.
For AATGGGTG, the binding signal was 0.281 ± 0.0496 E-score.
To TAGTTACA belongs 0.249 ± 0.0533 E-score; to CGACTCCA, 0.275 ± 0.014 E-score; to AGTGTTTG, 0.336 ± 0.0138 E-score.
For GACACAAC, the binding signal is 0.207 ± 0.0332 E-score.
To CGCCGGCG belongs 0.192 ± 0.0602 E-score; to AAGTGTGT, 0.215 ± 0.00375 E-score; to CACACACA, 0.184 ± 0.063 E-score.
The same measure for ACACCAGG: 0.472 ± 0.00716 E-score; for ACCCCTTC: 0.2425 ± 0.00198 E-score; for CAAGGACA: 0.194 ± 0.0363 E-score.
The same measure for CCCGAGAC: 0.204 ± 0.023 E-score.
Consider AGTGTCAT, for which the binding signal came to 0.462 ± 0.0172 E-score.
As to ACGATGGG, the binding signal was determined as 0.151 ± 0.0168 E-score.
The same measure for GGATCCGA: 0.217 ± 0.0131 E-score; for CGTATACA: 0.241 ± 0.0194 E-score; for GCGAGACA: 0.249 ± 0.00462 E-score.
The same measure for ATAGTGTG: 0.188 ± 0.00817 E-score.
The same measure for CCCAATAC: 0.17 ± 0.00354 E-score; for CGGGGTGC: 0.219 ± 0.0401 E-score.
On to CAGGTGTA, for which the binding signal turned out to be 0.464 ± 0.00823 E-score.
The same measure for CACGCAAA: 0.251 ± 0.0233 E-score; for CCCGGGGA: 0.206 ± 0.0149 E-score.
The same measure for CAAACCCC: 0.197 ± 0.0505 E-score; for GTGTGGCA: 0.246 ± 0.0251 E-score; for ACGGGGTA: 0.233 ± 0.00738 E-score.
For the sequence AGTTCGAA, the binding signal stood at 0.156 ± 0.011 E-score.
The same measure for AGCACCCT: 0.172 ± 0.0259 E-score; for CCCGAAGG: 0.193 ± 0.0115 E-score; for AGAGTGTC: 0.412 ± 0.00919 E-score.
To CGGAGTAC belongs 0.229 ± 0.00578 E-score; to ACGCACCC, 0.265 ± 0.0257 E-score; to ACACGAGA, 0.352 ± 0.0163 E-score.
Take CAACAACA: the binding signal turned out to be 0.195 ± 0.00619 E-score.
As to ACACTGTG, the binding signal amounted to 0.381 ± 0.0114 E-score.
The same measure for GACCCGCC: 0.18 ± 0.0248 E-score; for GTGTACAC: 0.4741 ± 0.00152 E-score; for CGATACTA: 0.157 ± 0.00168 E-score.
The same measure for CGGGTAAC: 0.2 ± 0.000757 E-score; for ACTGACAC: 0.4777 ± 0.00257 E-score; for CACCTGAG: 0.183 ± 0.0139 E-score.
The same measure for AGTGTGTC: 0.283 ± 0.029 E-score; for ACACTGAG: 0.354 ± 0.00682 E-score.
Turning to CCGACCCC, the binding signal was 0.24 ± 0.0393 E-score.
On to ACACCGCT, for which the binding signal came out at 0.4659 ± 0.00251 E-score.
With CACTTCAA, the binding signal was 0.265 ± 0.016 E-score.
To GCACCCAA belongs 0.154 ± 0.0464 E-score.
The same measure for CACTCCTG: 0.335 ± 0.0105 E-score; for CCCTTAAC: 0.152 ± 0.0479 E-score; for TGTCGGAA: 0.233 ± 0.0472 E-score.
Regarding GAAGGGTA, the binding signal was 0.169 ± 0.0222 E-score.
ACCAGTGA: the binding signal was determined as 0.189 ± 0.0202 E-score.
As for GACACCTC, the binding signal came out at 0.4825 ± 0.00161 E-score.
For the sequence ACCCCATC, the binding signal is 0.245 ± 0.00929 E-score.
The same measure for GCGGTGTA: 0.4849 ± 0.00132 E-score.
Regarding CACACCAG, the binding signal came out at 0.416 ± 0.029 E-score.
The same measure for CACGCCTG: 0.202 ± 0.0125 E-score; for CACCTCAC: 0.354 ± 0.0133 E-score.
For the sequence GAAAACAC, the binding signal was determined as 0.383 ± 0.0136 E-score.
The same measure for GCGTGACA: 0.254 ± 0.0158 E-score; for GGTTTACA: 0.16 ± 0.0137 E-score.
Consider CCCGAGTC, for which the binding signal came to 0.171 ± 0.0123 E-score.
The same measure for ACCCCCAC: 0.282 ± 0.0258 E-score.
The same measure for CACCGAGG: 0.2466 ± 0.00166 E-score; for GTGTAGGA: 0.4 ± 0.00559 E-score.
